# From PubChem BioAssay AID720704 (The Scripps Research Institute Molecular Screening Center, 2013)
# Values joined by “and” are separate entries in the source; they are usually repeats but may differ in a detail not shown here. Equal values may be shown once. The campaign covered roughly 370,000 compounds. About 660 (0.18%) were called active. Rule as the data show it: active = inhibition above about 11%; inactive = the rest. The full list was thinned out, with actives kept by preference.
# Target: 1-phosphatidylinositol 4,5-bisphosphate phosphodiesterase beta-3 (Homo sapiens) (UniProt Q01970)
# Test: phospholipase C beta3 enzyme inhibition – biochemical, fluorescence, primary screen (AID 720704);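 also: 0% = median of compound wells on plate and 100% = full blocker control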
# Settings: Purified PLC-beta3, fluorogenic substrate, at 12.2 µM, stronger effect = higher value
# Sequence of 1-phosphatidylinositol 4,5-bisphosphate phosphodiesterase beta-3 (Homo sapiens) (Q01970 whole entry, looked up): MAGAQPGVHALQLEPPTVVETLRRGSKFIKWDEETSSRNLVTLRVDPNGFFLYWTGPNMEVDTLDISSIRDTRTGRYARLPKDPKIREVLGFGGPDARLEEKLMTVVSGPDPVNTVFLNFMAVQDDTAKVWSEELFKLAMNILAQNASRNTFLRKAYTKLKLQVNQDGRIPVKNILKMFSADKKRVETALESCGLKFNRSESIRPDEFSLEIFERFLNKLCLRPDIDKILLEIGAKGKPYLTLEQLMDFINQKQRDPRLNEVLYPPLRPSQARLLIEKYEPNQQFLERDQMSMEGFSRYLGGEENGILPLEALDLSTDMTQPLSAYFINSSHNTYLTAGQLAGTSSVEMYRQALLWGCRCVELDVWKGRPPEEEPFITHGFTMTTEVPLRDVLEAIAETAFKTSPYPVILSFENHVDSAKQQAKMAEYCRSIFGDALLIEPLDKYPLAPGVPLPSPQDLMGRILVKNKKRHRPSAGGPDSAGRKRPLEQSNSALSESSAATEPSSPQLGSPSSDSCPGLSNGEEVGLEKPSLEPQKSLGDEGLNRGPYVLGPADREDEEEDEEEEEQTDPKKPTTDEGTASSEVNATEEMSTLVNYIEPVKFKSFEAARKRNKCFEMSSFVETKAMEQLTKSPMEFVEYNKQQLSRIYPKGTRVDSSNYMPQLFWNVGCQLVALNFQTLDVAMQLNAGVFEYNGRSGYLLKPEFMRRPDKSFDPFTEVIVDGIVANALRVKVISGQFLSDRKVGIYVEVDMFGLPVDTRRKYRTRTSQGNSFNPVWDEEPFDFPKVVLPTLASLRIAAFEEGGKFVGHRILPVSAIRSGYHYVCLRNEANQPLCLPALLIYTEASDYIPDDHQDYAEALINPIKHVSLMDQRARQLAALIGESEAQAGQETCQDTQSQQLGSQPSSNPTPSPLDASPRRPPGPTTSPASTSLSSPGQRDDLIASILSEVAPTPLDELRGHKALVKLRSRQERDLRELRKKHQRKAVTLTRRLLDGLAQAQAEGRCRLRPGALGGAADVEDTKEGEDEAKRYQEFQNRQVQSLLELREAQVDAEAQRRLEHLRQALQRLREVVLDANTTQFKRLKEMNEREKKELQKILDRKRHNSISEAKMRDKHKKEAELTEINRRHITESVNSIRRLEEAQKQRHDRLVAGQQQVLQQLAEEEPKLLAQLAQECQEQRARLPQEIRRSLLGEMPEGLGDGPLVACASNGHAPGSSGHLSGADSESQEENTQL
row,Structure (SMILES),inhibition
1,CC(=O)NC(Cc1ccc(F)c(F)c1)C(=O)NC1CCN(C(=O)c2ccc(C)cc2)CC1 (centres undefined),-5.45% (inactive)
2,CCOC(=O)C1CCN(C(=O)c2cccc(S(=O)(=O)N(CC)c3ccccc3)c2)CC1,-9.7% (inactive)
3,O=C(NCc1ccccc1)c1onc(CSc2nc3ccccc3[nH]2)c1C(=O)NCc1ccccc1,8.62% (inactive)
4,CC1Cc2ccccc2N1C(=O)Cn1cnc2ccccc2c1=O (centres undefined),-1.51% (inactive)
5,COc1ccc(C(N)c2csc(NC(=O)Nc3cccc(C(F)(F)F)c3)n2)cc1 (centres undefined),11.1% (active)
6,CCn1cc(C(=O)NCCC(=O)NCCO)c(=O)c2cc3c(cc21)OCO3,-11.8% (inactive)
7,Cc1ccc(-c2nc(CS(=O)(=O)CC(=O)NCc3ccc4c(c3)OCO4)c(C)o2)cc1,-6.63% (inactive)
8,CSCCC(NC(=O)c1cc([N+](=O)[O-])cc([N+](=O)[O-])c1)c1nc2ccccc2[nH]1 (centres undefined),-1.97% (inactive)
9,Cc1ccc(/C=C/C(=O)O)cc1S(=O)(=O)N1CCC(Cc2ccccc2)CC1,-3.09% (inactive)
10,COc1ccc(Br)cc1CN(C)C(=O)C1CC(=O)N(C2CCCC2)C1 (centres undefined),-3.09% (inactive)
11,COc1ccc(OC)c(NC(=O)CSc2nc3cccnc3n2C)c1,6.47% (inactive)
12,CN(C(=O)c1cccc(NC(=O)Cc2cccc(NC(=O)C3CCCN(C(=O)C4CC4)C3)c2)c1)C1CCC1 (centres undefined),1.11% (inactive)
13,CCCOc1ccc(Cc2c(O)nc(N)[nH]c2=O)cc1C,-5% (inactive)
14,Cc1nc2ccccc2nc1CC(O)(c1ccccc1)c1ccccc1,11.5% (active)
15,CCn1c(/C=C/Nc2ccccc2)[n+](CC)c2ccc(C(=O)OCC(F)(F)F)cc21,13.1% (active)
16,Cn1ncc2c(Nc3cccc4ccccc34)ncnc21,-6.23% (inactive)
17,CCN1C(=O)CS/C1=N\c1nccs1,0.11% (inactive)
18,COc1ccccc1CCNC(=O)C1CCN(c2nc(C)cc(C)n2)CC1,1.47% (inactive)
19,Cc1ccc(C)c(N(CC(=O)NCc2ccco2)C(=O)CCC(=O)Nc2ccccn2)c1,-1.21% (inactive)
20,CCOC(=O)c1cnc(SCc2nc(N)nc(Nc3ccc(OC)cc3)n2)nc1N,0.61% (inactive)
21,O=C(COc1ccc(S(=O)(=O)N2CCCC2)cc1[N+](=O)[O-])N1CCCCC1,6.09% (inactive)
22,CCN1CCN(c2c(Cl)cccc2NC(=O)c2ccc(Br)o2)CC1,1.67% (inactive)
23,Cc1ccc(S(=O)(=O)N(CC(O)CN2CCCCC2)c2cccc([N+](=O)[O-])c2)cc1 (centres undefined),-3.53% (inactive)

row,Structure (SMILES),inhibition
1,Cc1ccc(NC(=O)C(C)OC(=O)Cc2c[nH]c3ccccc23)cc1S(=O)(=O)N1CCOCC1 (centres undefined),-3.66% (inactive)
2,CCCc1nc2ccccc2n1C(C)C(=O)NC(C)(C)C (centres undefined),1.17% (inactive)
3,CCO[C@@H]1OC(C(=O)NC2CC2)=C[C@H](C)[C@H]1CCCO,1.08% (inactive)
4,Cc1cc(C(=O)N2CCC(C(=O)O)CC2)c(C(F)(F)F)o1,-3.87% (inactive)
5,O=CN1CCN(C(=O)c2ccc3c(c2)OCO3)CC1,-2.96% (inactive)
6,O=C(O)CCCCOn1ccnc1,1.89% (inactive)
7,CCCCc1nc2ccccc2c(NC(=O)CN2CCN(C)CC2)c1CCC,32% (active)
8,Cc1ccccc1N1CCN(C2CCCN(C(=O)c3cn4c(C)cccc4n3)C2)CC1 (centres undefined),-10.2% (inactive)
9,COc1ccc(C(=O)O)cc1S(=O)(=O)NCc1cccnc1,-3.06% (inactive)
10,O=C(NCc1ccccc1Cl)C(=O)NCC1CCCN1S(=O)(=O)c1cccs1 (centres undefined),-11.5% (inactive)
11,CC1=CC(=O)C=CC1(C)C(Cl)(Cl)Cl (centres undefined),0.48% (inactive)
12,CC1=C(C(=O)N2CCOCC2)CC(CC(=O)NCc2cccc3ccccc23)C(=O)N1CCC1=CCCCC1 (centres undefined),3.78% (inactive)
13,NC(c1csc(NC(=O)Nc2ccccc2Oc2ccccc2)n1)c1ccccc1Cl (centres undefined),-2.19% (inactive)
14,Cn1c(SCC(=O)Nc2cccc(O)c2)nnc1-c1ccc(S(=O)(=O)N2CCOCC2)cc1,1.37% (inactive)
15,CCOc1ccc(C(=O)NCCCN2CCCC2=O)cc1,2.32% (inactive)
16,CCc1c(Nc2ccccc2Cl)nc(N)[nH]c1=O,1.61% (inactive)
17,CCOC(=O)/C=C/CN(C(=O)OC(C)(C)C)S(=O)(=O)N1CC=CC1,5.79% (inactive)
18,O=C(C1CCCO1)N1CCN(C(=S)Nc2cccc(Cl)c2)CC1 (centres undefined),12.1% (active)
19,CCC1C(C#N)=C(SC)NC2=C1C(=O)CC(C)(C)C2 (centres undefined),-65.6% (inactive)
20,CC1CCN(S(=O)(=O)c2ccc(S(=O)(=O)NCc3ccco3)cc2)CC1,10.8% (active)
21,CC(C)CCN(C(=O)c1csnn1)C(C(=O)NC1CCCC1)c1ccccc1 (centres undefined),-3.64% (inactive)
22,Cn1ncc2c(NNC(=O)Cc3cccc4ccccc34)ncnc21,1.27% (inactive)
23,COc1ccc(NC(=O)CCC(=O)N2CCN(S(=O)(=O)c3ccc(C)cc3)CC2)c(OC)c1,-5.05% (inactive)

row,Structure (SMILES),inhibition
1,O=S(=O)(c1ccc(F)cc1)N1CCN=C1SCc1cccc(F)c1,-7.5% (inactive)
2,CC[C@]12c3[nH]c4ccc(Cl)cc4c3CCN1C(=O)[C@@H](CC(=O)NCCCOC)C[C@@H]2C(=O)N1CCN(C(=O)C2CC2)CC1,-4.01% (inactive)
3,COCCCn1cc(CN2CC(N(C)C)CS2(=O)=O)nn1 (centres undefined),-1.16% (inactive)
4,CC(C)Cn1c(SCC(=O)Nc2ccc(Cl)cc2F)nc(O)cc1=O,-1.44% (inactive)
5,CCOC(=O)c1cccc(NC(=O)CCc2nnc3ccc(N4CCOCC4)nn23)c1,-10.3% (inactive)
6,O=C(NCCSc1ncc(-c2ccccc2)[nH]1)c1ccco1,-6.81% (inactive)
7,Cc1ccc(/C=N/NC(=O)CSc2nc3ccccc3o2)cc1,11.3% (active)
8,Cc1ccc(C)c(NC(=O)c2ccc(OC(=O)c3ccco3)cc2)c1,-2.18% (inactive)
9,O=C1NC(=O)C(CCc2ccccc2)(c2ccccc2)N1 (centres undefined),2.82% (inactive)
10,Cc1nnc(SCc2ccc(C(=O)c3ccc(Cl)cc3)o2)n1-c1ccccc1,0.27% (inactive)
11,CC(=O)O[C@@]1(C(C)=O)CCC2[C@H]3C=C(C)C4=CC(=O)CC[C@@]4(C)C3CC[C@]21C (some centres undefined),-4.21% (inactive)
12,O=C(c1ccc(F)cc1)N1CCCC(C(=O)N2CCCCC2)C1 (centres undefined),-6.9% (inactive)
13,CCOc1ccc(OCC)c(NC(=O)CSc2nnc(Cn3cnc4ccccc43)n2C)c1,12.1% (active)
14,C=CC[C@@H](CC(=O)NCCO)C(=O)N[C@H](C)COC(=O)[C@@H](CC=C)CC(=O)OC(C)(C)C,12.3% (active)
15,Cc1cccc(OCc2nnc(SCc3nc4cc(C(F)(F)F)ccc4c(=O)[nH]3)o2)c1,-14.6% (inactive)
16,CCOC(=O)N1CCN(Cc2nc(Cc3cccc(C(F)(F)F)c3)no2)CC1,-6.49% (inactive)
17,CO/N=C(/CS(=O)(=O)c1ccc(Br)cc1)c1ccc(OC)cc1,0.43% (inactive)
18,Cc1cc(NS(=O)(=O)c2ccc(NC(=O)CSc3nnc(SCc4ccc(F)cc4)s3)cc2)nc(C)n1,-3.29% (inactive)
19,CC(C)(C)OC(=O)Nc1ccc([C@@H](NC(=O)OC(C)(C)C)C(=O)OC(C)(C)C)cc1,6.19% (inactive)
20,C/C(CC(O)(/C=N/O)c1ccccc1)=N\O (centres undefined),3.84% (inactive)
21,CC(C)C(=O)N1CCN(CCN=CC2=C(O)CC(c3ccco3)CC2=O)CC1 (centres undefined),-7.32% (inactive) and -15% (inactive)
22,Cc1cc(NC(=O)COC(=O)c2ccc(F)c(S(=O)(=O)N3CCOCC3)c2)no1,11.6% (active)
23,CCN(CC(=O)Nc1ccc2c(c1)OCCO2)Cc1cc(=O)oc2cc(C)c(C)cc12,-6.71% (inactive)

row,Structure (SMILES),inhibition
1,O=C1C(=O)N(c2ccccc2)C(c2ccccc2)C1c1ccccc1 (centres undefined),-283% (inactive)
2,C=C(Cl)COC(=O)C1C2C=CC(C2)C1C(=O)O (centres undefined),-0.54% (inactive)
3,Cc1c(C(=O)N2CC(C)OC(C)C2)sc2nc(-c3ccccc3)cn12 (centres undefined),-2.9% (inactive)
4,O=C(Nc1ccccc1C(F)(F)F)N1CCCC1c1cccnc1 (centres undefined),-8.96% (inactive)
5,O=C(c1ccc(OC2CCN(C/C=C/c3ccc(F)cc3)CC2)cc1)N1CCCCC1,-10.6% (inactive)
6,O=C(c1ccccc1Cl)N(Cc1ccccc1F)N1C(=O)CCCC1=O,-3.35% (inactive)
7,O=C(c1ccc2c(c1)OCO2)N1CCNc2ccccc2C1,12.9% (active)
8,Cc1cccc([C@H]2[C@@H]3C=CC[C@@H](C)[C@@H]3C(=O)N2Cc2ccccc2)c1,-3.88% (inactive)
9,O=C(COC(=O)c1ncc(Cl)c(Cl)c1Cl)NNC(=O)c1ccccc1,-12.2% (inactive)
10,C/C(CC(=O)Nc1cccc(C(F)(F)F)c1)=N\NC(=O)C(=O)NCC(C)C,2.01% (inactive)
11,O=C(C[C@H]1C(=O)N(c2ccc(F)c(F)c2)C[C@@H]1Cc1ccccc1)Nc1ccccc1,12.1% (active)
12,Cc1ccc2nc(-c3ccc(SCC(=O)Nc4cc(C)on4)nc3)[nH]c2c1,-55.5% (inactive)
13,COc1cc(OC)c(-n2cc(-c3ccc(Cl)cc3)[nH]c2=O)cc1Cl,1.76% (inactive)
14,O=S(=O)(O)c1cc2onnc2c2ccccc12,-11.7% (inactive)
15,CCN1CN(Cc2ccccc2)CNC1=S,6.18% (inactive)
16,COC(=O)c1ccc(COC(=O)c2cnccn2)cc1,4.2% (inactive)
17,O=S1(=O)C[C@@H](N2CCN(CCO)CC2)[C@H](COCc2ccccc2)N1,-7.43% (inactive)
18,O=S(=O)(NCCSc1ccccn1)c1ccc(Cl)cc1,4.09% (inactive)
19,Cc1ccc(C(=O)N(CN2CCCC2=O)c2ccc(F)cc2)cc1,3.26% (inactive)
20,COC(=O)NC1(C(F)(F)F)NC(=O)N(C2CCCCC2)C1=O (centres undefined),13.8% (active)
